Bioassay records deposited in PubChem BioAssay by National Center for Advancing Translational Sciences (NCATS).
This is a sample that favours compounds with a hit; in the whole collection about 1% have one here.
BLM helicase inh-1: qHTS Assay for Inhibitors of Bloom's syndrome helicase (BLM). RecQ-like DNA helicase BLM (Homo sapiens), P54132. recombinant BLM DNA unwinding, fluorescence dequenching. Potency, µM (top dose mostly 56.1 µM), for the others: at the top dose activity change, negative = inhibition, actives largely listed as inhibitors. 350,000 compounds, 0.2% hits. AID 2528, 2010;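 note: plate controls were vehicle for no effect and no enzyme for full effect; nearly all actives have a fitted effect of over 35% in size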
WRN helicase inh-1: qHTS for Inhibitors of WRN Helicase. Bifunctional 3'-5' exonuclease/ATP-dependent helicase WRN (Homo sapiens), Q14191. WRN helicase unwinding, fluorescent forked duplex, kinetic. Potency, µM (titrated, usually from 114 µM), without a hit: top-dose activity change, negative = inhibition, most hits filed as inhibitors. 360,000 compounds, 0.46% hits. AID 651768, 2012; note: % is set by controls: 0 for no effect and ±100 for the full control effect; nearly all actives have a fitted effect of over 55% in size
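Primary qHTS, 1536-well format. 20 nM WRN + compound, 15 min RT; start with 100 nM forked fluorophore/quencher duplex, 2 mM ATP (final); kinetic read ex 525/em 598 nm.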
L3MBTL1 inh: qHTS Assay for the Inhibitors of L3MBTL1; Potency, µM (top dose mostly 57.1 µM), for inactives: top-dose activity, negative = inhibition, hits mostly inhibitors; AID 485360, 2010; 230,000 compounds, 0.66% hits; AlphaScreen L3MBTL1–H3K9me1 peptide binding; Lethal(3)malignant brain tumor-like protein 1 (Homo sapiens), Q9Y468; note: % is set by controls: 0 for no effect and ±100 for the full control effect; nearly all actives have a fitted effect of over 60% in size
Target sequence (Q9Y468 whole entry, looked up): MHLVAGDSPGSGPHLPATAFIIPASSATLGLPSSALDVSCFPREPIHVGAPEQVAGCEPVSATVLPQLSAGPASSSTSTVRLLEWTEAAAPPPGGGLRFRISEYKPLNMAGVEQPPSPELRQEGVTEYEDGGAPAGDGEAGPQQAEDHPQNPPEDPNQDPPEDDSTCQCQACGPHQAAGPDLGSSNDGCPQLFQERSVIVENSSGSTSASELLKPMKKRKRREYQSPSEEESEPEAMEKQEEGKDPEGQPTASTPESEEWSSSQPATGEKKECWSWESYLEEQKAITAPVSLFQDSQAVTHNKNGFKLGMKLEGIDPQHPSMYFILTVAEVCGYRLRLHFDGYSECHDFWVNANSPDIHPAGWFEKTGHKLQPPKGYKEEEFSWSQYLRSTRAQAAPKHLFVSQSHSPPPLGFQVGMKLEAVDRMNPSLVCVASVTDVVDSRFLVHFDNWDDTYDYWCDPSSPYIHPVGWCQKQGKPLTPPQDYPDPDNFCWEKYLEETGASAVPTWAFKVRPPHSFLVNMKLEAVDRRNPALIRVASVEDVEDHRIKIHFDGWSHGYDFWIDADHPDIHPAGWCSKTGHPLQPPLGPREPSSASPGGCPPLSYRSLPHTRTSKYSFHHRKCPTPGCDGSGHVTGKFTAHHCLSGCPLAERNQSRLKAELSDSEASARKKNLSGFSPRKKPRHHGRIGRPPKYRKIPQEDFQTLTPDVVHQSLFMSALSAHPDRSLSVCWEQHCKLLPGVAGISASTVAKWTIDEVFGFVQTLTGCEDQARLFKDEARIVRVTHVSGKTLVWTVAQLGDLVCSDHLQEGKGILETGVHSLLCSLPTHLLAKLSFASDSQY
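AlphaScreen proximity signal between nickel-chelate acceptor and streptavidin donor beads (final 10 ug/mL) reports binding of 50 nM L3MBTL1 to 75 nM biotin-H3 K9me1 peptide; complex incubated with compounds 30 min at room temperature; cefsulodin titration as control.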
RECQ1 helicase: qHTS Assay for Inhibitors of RecQ-Like Dna Helicase 1 (RECQ1); ATP-dependent DNA helicase Q1 (Homo sapiens), P46063; RECQ1 DNA unwinding, red fluorescence kinetic read; Potency, µM (series often up to 57.3 µM), for inactives: at the top dose activity, negative = inhibition, hits mostly inhibitors; 240,000 compounds, 0.54% hits;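 note: plate controls were vehicle for no effect and no enzyme for full effect; nearly all actives have a fitted effect of over 30% in size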
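RECQ1T1 50 nM; forked duplex (20 bp + 30-nt ss tails) 200 nM, ATP 2 mM final; pH 8.0, 2 mM MgCl2, 2.5 ug/ml poly(dI-dC); 15 min compound preincubation; discontinuous kinetic read over 2 h at RT.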
FEN1 inhibitor: qHTS Assay for the Inhibitors of Human Flap endonuclease 1 (FEN1). Recombinant FEN1 flap cleavage, fluorescence, 15 min. 390,000 compounds, 0.35% hits. Potency, µM (titrated, usually from 114 µM), inactives show top-dose activity change, negative = inhibition, most hits filed as inhibitors. P39748; note: % is set by controls: 0 for no effect and ±100 for the full control effect; nearly all actives have a fitted effect of over 65% in size
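Nuclease activity of 10 nM FEN1 was measured after 15 min of room-temperature exposure to titrated compounds, by adding 50 nM flap substrate and reading plates at 0 and 15 min.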
APEX1 inh: qHTS Assay for Inhibitors of the Human Apurinic/apyrimidinic Endonuclease 1 (APE1) | DNA repair nuclease/redox regulator APEX1 (Homo sapiens), P27695 | recombinant APE1, TAMRA/BHQ-2 abasic DNA cleavage fluorescence | Potency, µM (series often up to 65.8 µM), for the others: top-dose activity change, negative = inhibition, hits mostly inhibitors | 350,000 compounds, 0.35% hits | AID 2517, 2012;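 note: plate controls were vehicle for no effect and reference inhibitor for full effect; nearly all actives have a fitted effect of over 55% in size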
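APE1 at 0.75 nM final was preincubated with compound 15 min at room temperature, then 50 nM double-stranded THF abasic-site substrate (5'-TAMRA/3'-BHQ-2) was added. Fluorescence (ex 525/em 598 nm) was read kinetically; third-minus-first read gave activity.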
WRN helicase inh-2: qHTS for Inhibitors of WRN Helicase: Confirmatory Assay for Cherry-picked Compounds; shares compounds with WRN helicase inh-1; 610 compounds, 63% hits; Potency, µM (top dose mostly 57.1 µM), for the others: at the highest dose activity, negative = inhibition, actives largely listed as inhibitors; AID 720497, 2013; WRN helicase DNA unwinding, fluorescence kinetic; note: nearly all actives have a fitted effect of over 65% in size
TO displacement: qHTS for Inhibitors of WRN Helicase: Thiazole Orange DNA Binding Counterscreen. thiazole orange DNA binding displacement, fluorescence. AID 720499, 2013. 610 compounds, 10% hits. Potency, µM (highest dose often 57.1 µM), for inactives: top-dose activity change, negative = inhibition, hits mostly inhibitors. shares compounds with WRN helicase inh-1;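 note: drop in dye fluorescence marks compound binding to DNA; % is set by controls: 0 for no effect and ±100 for the full control effect; nearly all actives have a fitted effect of over 60% in size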
BLM helicase inh-2: qHTS for Inhibitors of WRN Helicase: BLM Helicase Counterscreen for WRN Inhibitors; shares compounds with WRN helicase inh-1; Recombinant BLM helicase DNA unwinding, red fluorescence; Potency, µM (titrated, usually from 57.1 µM), for inactives: top-dose activity change, negative = inhibition, hits mostly inhibitors; 610 compounds, 60% hits; AID 720503, 2013; note: nearly all actives have a fitted effect of over 60% in size
* = called active by the depositor; i = inactive; ? = inconclusive; . = no result given; [ ] = remark or other dose. Calls come from the whole dose curve; as a rule, active = well fitted curve in the direction sought with a large enough effect; inconclusive = small, poorly fitted or top-dose-only effect, or another doubt; inactive = no such curve, though single readings can be large; an effect the other way counts as inactive or inconclusive. Potency is the fitted concentration of half-maximal effect.

SMILES	BLM helicase inh-1	WRN helicase inh-1	L3MBTL1 inh	RECQ1 helicase	FEN1 inhibitor	APEX1 inh	WRN helicase inh-2	TO displacement	BLM helicase inh-2
C=C[C@H]1[C@H](OC2OC(CO)C(O)C(O)C2O)OC=C(C(=O)OC)[C@H]1C[C@H]1CC(=O)C[C@H](CC(=O)CCc2ccc(O)cc2)O1 (stereo not given in full)	.	12%	.	.	4%	.	.	.	.
Cc1ccc(Cn2cc(CCC(=O)NCC(C)c3ccccc3)c3ccccc32)cc1 (stereo not given)	-9%	.	.	.	0%	.	.	.	.
Oc1cccc(-c2nc3ncccn3c2Nc2cccc(C(F)(F)F)c2)c1	-2%	.	.	.	-8%	.	.	.	.
CCn1ncc(Cl)c1C(=O)Nc1ccncc1	-6%	-5%	4%	-1%	-15%	-2%	.	.	.
CC(=O)N(C1=C(Cl)C(=O)c2ccccc2C1=O)C1CCCCC1	-1%	14µM*	?	-1%	?	-6%	-27%	-16%	?
CC1=NN(c2ccc(F)cc2)C(=O)C1C(c1cccc(O)c1)c1c(C)[nH]n(-c2ccc(F)cc2)c1=O (stereo not given)	-3%	?	-22%	-1%	-29%	-5%	-18%	-20%	-14%
COc1cc(/C=N/Nc2nnc3c(n2)[nH]c2ccccc23)ccc1O	-7%	?	16%	-6%	-11%	0%	?	-14%	?
COc1ccc(NC(=O)CN(C)C(=O)c2ccc(OCc3ccccc3)c(OC)c2)cc1	.	-8%	10%	.	0%	-8%	.	.	.
COc1ccc(CNCCc2ccc([N+](=O)[O-])cc2)c(OC)c1OC	6%	-4%	-4%[2.29 µM]	.	12%	-4%	.	.	.
COc1cc(NC(=O)C(C)(C)C)c(C(=O)OCC(=O)Nc2cc(C)on2)cc1OC	.	3%	.	.	.	.	.	.	.
NC1=NC(=O)/C(=C/c2ccc(-c3ccc(S(N)(=O)=O)cc3)o2)S1	?	35µM*	-6%	.	?	-6%	19µM*	70%	11µM*
CCC/C=C(\CCC)C(NS(=O)(=O)c1ccccc1)c1ccc(C(F)(F)F)cc1 (stereo not given)	-9%	.	.	-16%	.	-11%	.	.	.
Cc1ccc(-c2nc(-c3cc4cccc(OCc5cccc(F)c5)c4oc3=O)no2)cc1	-15%	.	.	.	-2%	.	.	.	.
CC(C)(C)n1ncc2c(=O)n(Cc3c(F)cc(Cl)cc3F)cnc21	.	.	.	.	-16%	0%	.	.	.
O=S(=O)(NCCc1csc2nc(-c3ccc(Cl)cc3)nn12)c1ccc2c(c1)OCCO2	-2%	.	.	.	15%	.	.	.	.
COc1cc(-c2cnc3c(NC=O)cc(-c4cccc(NC(C)=O)c4)cn23)cc(OC)c1OC	.	25µM*	.	.	.	.	9.6µM*	8%	15µM*
COCCN(C(=O)c1cc2c(s1)CCCCC2)c1c(N)n(CC(C)C)c(=O)[nH]c1=O	.	-8%	33%	.	13%	-2%	.	.	.
CN(C)c1ccc(C=Cc2nccc3ccccc23)cc1	.	79µM*	.	.	.	.	?	221%	?
Nc1ccc(S(=O)(=O)c2cc(O)c3ccccc3c2O)cc1	.	28µM*	.	.	?	.	24µM*	24µM*	22µM*
O=C(O)COc1ccccc1/C=C1\SC(=S)N(NC(=O)c2ccccc2O)C1=O	.	?	13µM*	.	?	15%	?	-9%	-23%
COc1ccc2nc3cc(Cl)ccc3c(Nc3ccc(O)c(CN4CCN(C)CC4)c3)c2c1	.	18µM*	.	.	22µM*	.	6.1µM*	11µM*	22µM*
CCOc1ccccc1/C=N/NC(=O)c1cccc(S(=O)(=O)N(CC)CC)c1	-6%	-10%	-1%	-4%	2%	-3%	.	.	.
CCc1cc2c(=O)[nH]c(-c3ccccn3)nc2s1	-8%	-21%	?	i	14%	3%	.	.	.
CC1=C(SCc2ccccc2)C(=O)c2ccccc2C1=O	.	?	.	.	?	.	?	?	24µM*
CCOc1ccccc1NC(=O)c1ccc(OCC)c([N+](=O)[O-])c1	-1%	-16%	11%	0%	-1%	2%	.	.	.
SMILES	BLM helicase inh-1	WRN helicase inh-1	L3MBTL1 inh	RECQ1 helicase	FEN1 inhibitor	APEX1 inh	WRN helicase inh-2	TO displacement	BLM helicase inh-2
Cc1ccc(C)c(N2CCN(C(=O)Cn3nc(Cc4cccnc4)c4ccccc4c3=O)CC2)c1	-6%	.	.	.	-16%	.	.	.	.
COc1ccc(NC(=O)CC(C(=O)O)C(C)c2ccccc2)cc1 (stereo not given)	4%	9%	5%	.	-4%	-3%	.	.	.
Oc1ccc2ccccc2c1C=Nc1ccccc1Br	-4%	-8%	-4%	.	?	-8%	.	.	.
C[C@@H]1CN([C@H](C)CO)C(=O)c2cc(C3=CCCCC3)cnc2O[C@@H]1CN(C)Cc1ccccc1C(=O)O	.	5%	.	.	.	.	.	.	.
CCCOc1ccc(C(=O)CCN2CCN(C(=O)OCC)CC2)cc1	1%	?	.	-8%	-1%	7%	-16%	-6%	-18%
CCOc1cc2[nH]c(=O)n(Cc3ccc(C(=O)N4CCN(c5ccccc5)CC4)cc3)c(=O)c2cc1OCC	-3%	.	.	.	12%	.	.	.	.
O=C(c1[nH]c2ccccc2c1Sc1ccc(Cl)cc1)N1CCCCC1	0%	.	.	.	-11%	.	.	.	.
CC1=NN(c2ccccc2)C(=O)C1/C=C1\NC(=S)NC1=O (stereo not given)	0%	28µM*	.	4%	79µM*	5%	8.6µM*	-23%	17µM*
C=CS(=O)(=O)c1sc(Cl)c(N2CCOCC2)c1[N+](=O)[O-]	-2%	32µM*	-16%	-9%	-8%	0%	14µM*	-25%	3.4µM*
CCCc1cc(CN2CCOCC2)c(O)c(CN2CCOCC2)c1O	.	18µM*	.	.	1%	.	-13%	-3%	-25%
COc1cc(NC(=O)c2noc3c2CCC3)c(OC)cc1Cl	4%	?	.	-11%	?	?	?	-5%	22µM*
O=c1oc2cc(O)ccc2c2ccccc12	-4%	-4%	.	-6%	-23%	-7%	.	.	.
O=C(Nc1cccc(Cl)c1)c1ccc2sc([C@H]3C[C@H](O)[C@@H](CO)O3)nc2c1	.	-1%	.	.	.	.	.	.	.
